In PubChem BioAssay:
The source made the active and inactive calls.

Assays:
[1] = tested on: Human papillomavirus type 1a protein E7 (residues 44-93); test: small molecules binding HPV E7 44-93 – biochemical, small-molecule microarray, residues 44-93, 635 nm fluorescence, primary screen (AID 1108); conditions: fluorescence 635 nm, higher = more signal;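 also: E7 fragment applied at 1 µg/mL in TBST for 1 h at 4 C; score combines spot fluorescence with its signal to noise ratio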
[2] = hepatitis C replication reporter changes, two-sided – Huh7 cells, luciferase reporter, HCV replication inhibitor project, primary screen (AID 1109); conditions: Huh7 HCV replicon luciferase reporter, 48 h; higher = more signal;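 also: huh7 hepatoma cells harbouring a luciferase neomycin HCV replicon reporter; luciferase luminescence as measure of HCV replicon replication; test concentration not given here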
[3] = target: Left-right determination factor 2 (Homo sapiens) (UniProt O00292); test: small molecules binding LEFTY2 protein – biochemical, small-molecule microarray, 635 nm fluorescence scan, primary screen (AID 1110); conditions: higher = more signal
[4] = target: Calmodulin-1 (Homo sapiens) (UniProt P0DP23); test: small molecules binding calmodulin-1 with EGTA – biochemical, small-molecule microarray, Cy5-labelled CALM1, profiling panel (AID 1111); conditions: Cy5-CALM1 binding fluorescence, higher = more signal;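 also: labelled calmodulin applied in Tris saline Tween buffer holding calcium plus EGTA and DTT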
[5] = target: Calmodulin-1 (Homo sapiens) (UniProt P0DP23); test: small molecules binding Ca-loaded calmodulin-1 – biochemical, small-molecule microarray, Cy5-labelled CALM1, plus calcium, artefact control for SMM control-protein annotation, profiling panel (AID 1112); conditions: Cy5-CALM1 binding fluorescence, higher = more signal;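 also: score merges spot fluorescence with signal to noise from triplicate slides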
[6] = probe aWnt5a binding to arrayed compounds – biochemical, biotinylated probe, 635/667 nm fluorescence, primary screen (AID 1113); conditions: small-molecule microarray, higher = more signal;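 also: score merges 667 nm fluorescence intensity with signal-to-noise per printed feature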
[7] = probe aShh binding to arrayed compounds – biochemical, biotinylated probe, 635/667 nm fluorescence, primary screen (AID 1114); conditions: small-molecule microarray, higher = more signal;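 also: probe is biotin-labelled aShh protein from a stem cell growth factor screen; measures binding of labelled protein to compounds printed on the slide; score merges feature fluorescence at 667 nm with signal-to-noise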
[8] = probe aNog binding to arrayed compounds – biochemical, biotinylated probe, 635/667 nm fluorescence, primary screen (AID 1115); conditions: small-molecule microarray, higher = more signal;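 also: probe is biotinylated aNog protein used at 0.15 µg/mL for 1 h at 4 C; z-score combines 667 nm fluorescence of each spot with its signal to noise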
[9] = target: Torsin-1A-interacting protein 1 (Homo sapiens) (UniProt Q5JTV8); test: compound microarray binding of lysate hLAP1 – cell lysate, small-molecule microarray, COS7 lysate, 635/667 nm fluorescence, primary screen (AID 1116); conditions: 635 nm fluorescence, higher = more signal
[10] = target: Alpha-bungarotoxin (Bungarus multicinctus) (UniProt P60615); test: compounds binding labelled alpha-BTX control protein – biochemical, small-molecule microarray, Alexa647 label, 635/667 nm fluorescence, artefact control for SMM control protein annotation, profiling panel (AID 1117); conditions: alpha-BTX-A647 binding fluorescence, higher = more signal
[11] = target: Albumin (Bos taurus) (UniProt P02769); test: compounds binding labelled BSA control protein – biochemical, small-molecule microarray, Alexa647 label, 635/667 nm fluorescence, artefact control for SMM control protein annotation, profiling panel (AID 1118); conditions: BSA-A647 binding, fluorescence 635 nm, higher = more signal;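 also: score merges 667 nm emission intensity and signal-to-noise per printed compound spot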
[12] = probe aXIP binding to arrayed compounds – biochemical, NeuroSMM set, 635/667 nm fluorescence, primary screen (AID 1119); conditions: small-molecule microarray, higher = more signal, called active from +8 up or from −8 down;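 also: probe is the protein aXip251-270 applied at 1 µg/mL to compound-printed slides; binding of probe to printed compounds measured as 667 nm fluorescence plus signal to noise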
[13] = probe aNOTCH3 binding on compound microarray – biochemical, small-molecule microarray, 635/667 nm fluorescence, primary screen (AID 1120); conditions: higher = more signal;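 also: probe is a biotin-tagged antibody raised against NOTCH3 rather than NOTCH3 protein; score merges spot fluorescence near 667 nm with spot signal to noise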
[14] = probe aNOTCH2 binding on compound microarray – biochemical, small-molecule microarray, 635/667 nm fluorescence, primary screen (AID 1121); conditions: higher = more signal;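 also: score merges feature fluorescence read at 667 nm with its signal to noise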
[15] = target: Carbonic anhydrase 2 (Homo sapiens) (UniProt P00918); test: compounds binding carbonic anhydrase 2 – biochemical, small-molecule microarray, Alexa647-labelled CAII, profiling panel (AID 1122); conditions: CAII-A647 binding fluorescence, higher = more signal
[16] = COS7 lysate on small-molecule microarray, probe aHis, 635 nm (AID 1123); conditions: COS7 cell lysate, fluorescence, higher = more signal;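 also: z-score combines 667nm fluorescence intensity with signal-to-noise per printed compound spot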
[17] = probe aLAP1 signal on lysate-treated microarray – cell lysate, small-molecule microarray, COS7 lysate, primary screen (AID 1124); conditions: probe aLAP1, fluorescence, higher = more signal;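 also: lysate comes from COS7 cells expressing LAP1 and is applied at 0.3 µg/mL; score merges spot fluorescence near 667 nm with signal-to-noise over triplicate slides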
[18] = tested on: Sam68 (KHDRBS1); test: compounds binding KHDRBS1 protein – biochemical, small-molecule microarray, 635 nm fluorescence, primary screen (AID 1125); conditions: higher = more signal;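 also: score merges 667 nm channel intensity with signal to noise over triplicate slides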
[19] = tested on: Chordin-like protein 2 (CHRDL2); test: compounds binding chordin-like 2 – biochemical, small-molecule microarray, 635 nm fluorescence, primary screen (AID 1126); conditions: fluorescence 635 nm, higher = more signal;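 also: printed compound slides probed with Chrdl2 protein at 4 µg/mL for 1 h at 4 C; score merges 667 nm emission intensity with signal to noise over three replicate slides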
[20] = target: Concanavalin-A (Canavalia ensiformis) (UniProt P02866); test: compounds binding concanavalin A lectin – biochemical, small-molecule microarray, Alexa647 label, 635 nm, artefact control for SMM control protein annotation, primary screen (AID 1127); conditions: ConA-A647 binding fluorescence, higher = more signal;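 also: z combines 667 nm emission intensity with signal-to-noise across three replicate slides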
Sequence of Concanavalin-A (Canavalia ensiformis) (P02866 whole entry, looked up): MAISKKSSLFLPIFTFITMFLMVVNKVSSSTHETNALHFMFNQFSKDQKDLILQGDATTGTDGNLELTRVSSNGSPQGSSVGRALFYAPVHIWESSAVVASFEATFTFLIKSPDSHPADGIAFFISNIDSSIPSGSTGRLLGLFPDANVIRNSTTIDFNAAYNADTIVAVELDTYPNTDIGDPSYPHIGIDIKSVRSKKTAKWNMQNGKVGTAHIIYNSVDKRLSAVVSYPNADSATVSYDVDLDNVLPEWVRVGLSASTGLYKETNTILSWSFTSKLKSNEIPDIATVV

Sequence of Albumin (Bos taurus) (P02769 whole entry, looked up): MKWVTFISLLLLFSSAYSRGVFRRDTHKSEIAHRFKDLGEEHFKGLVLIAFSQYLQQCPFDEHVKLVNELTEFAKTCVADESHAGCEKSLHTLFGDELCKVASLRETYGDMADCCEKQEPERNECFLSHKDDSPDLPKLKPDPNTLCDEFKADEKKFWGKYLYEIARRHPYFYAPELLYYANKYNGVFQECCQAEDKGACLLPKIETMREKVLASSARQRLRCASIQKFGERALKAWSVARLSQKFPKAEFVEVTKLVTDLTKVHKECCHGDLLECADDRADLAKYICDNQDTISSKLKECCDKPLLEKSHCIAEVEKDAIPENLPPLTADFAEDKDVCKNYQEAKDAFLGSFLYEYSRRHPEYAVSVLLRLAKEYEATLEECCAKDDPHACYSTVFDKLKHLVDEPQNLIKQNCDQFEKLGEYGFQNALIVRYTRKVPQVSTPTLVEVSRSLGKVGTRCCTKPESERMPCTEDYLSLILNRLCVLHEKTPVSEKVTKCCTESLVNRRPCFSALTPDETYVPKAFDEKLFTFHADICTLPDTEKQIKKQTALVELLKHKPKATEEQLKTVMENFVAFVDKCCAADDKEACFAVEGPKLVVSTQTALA
Sequence of Alpha-bungarotoxin (Bungarus multicinctus) (P60615 whole entry, looked up): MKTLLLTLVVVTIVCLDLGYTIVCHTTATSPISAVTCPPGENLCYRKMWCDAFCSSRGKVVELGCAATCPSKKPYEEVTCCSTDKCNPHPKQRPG
Sequence of Torsin-1A-interacting protein 1 (Homo sapiens) (Q5JTV8 whole entry, looked up): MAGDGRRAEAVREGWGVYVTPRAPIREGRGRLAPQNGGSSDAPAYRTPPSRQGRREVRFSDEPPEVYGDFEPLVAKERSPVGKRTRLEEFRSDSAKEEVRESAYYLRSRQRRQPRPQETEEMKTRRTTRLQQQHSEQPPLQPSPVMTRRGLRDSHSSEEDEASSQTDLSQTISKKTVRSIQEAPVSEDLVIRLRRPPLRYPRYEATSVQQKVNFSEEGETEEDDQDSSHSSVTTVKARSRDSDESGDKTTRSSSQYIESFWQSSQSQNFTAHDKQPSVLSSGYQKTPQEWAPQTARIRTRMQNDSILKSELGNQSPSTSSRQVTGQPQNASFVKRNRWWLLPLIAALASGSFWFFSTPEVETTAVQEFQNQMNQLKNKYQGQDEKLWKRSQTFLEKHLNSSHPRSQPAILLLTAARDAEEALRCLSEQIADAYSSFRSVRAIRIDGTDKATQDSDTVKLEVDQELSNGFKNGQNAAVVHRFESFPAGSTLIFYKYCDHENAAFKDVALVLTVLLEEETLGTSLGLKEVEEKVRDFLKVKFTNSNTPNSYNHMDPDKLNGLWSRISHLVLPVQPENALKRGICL
Sequence of Left-right determination factor 2 (Homo sapiens) (O00292 whole entry, looked up): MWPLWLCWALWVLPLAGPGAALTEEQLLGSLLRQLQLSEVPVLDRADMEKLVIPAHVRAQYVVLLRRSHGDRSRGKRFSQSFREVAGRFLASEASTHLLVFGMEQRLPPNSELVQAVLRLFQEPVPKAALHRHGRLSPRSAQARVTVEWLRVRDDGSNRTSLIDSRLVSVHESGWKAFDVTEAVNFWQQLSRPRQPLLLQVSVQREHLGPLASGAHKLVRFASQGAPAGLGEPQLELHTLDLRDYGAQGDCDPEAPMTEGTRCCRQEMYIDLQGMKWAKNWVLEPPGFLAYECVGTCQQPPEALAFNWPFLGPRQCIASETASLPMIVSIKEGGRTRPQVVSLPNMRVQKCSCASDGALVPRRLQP

SMILES	composite z-score [1]	z-score [2]	composite z-score [3]	composite z-score [4]	composite z-score [5]	composite z-score [6]	composite z-score [7]	composite z-score [8]	composite z-score [9]	composite z-score [10]	composite z-score [11]	composite Z-score [12]	composite z-score [13]	composite z-score [14]	composite z-score [15]	composite z-score [16]	composite z-score [17]	composite z-score [18]	composite z-score [19]	composite z-score [20]
Cc1cc(C)cc(N2C(=O)CS(=O)(=O)C2c2cccc([N+](=O)[O-])c2)c1 (stereo not given)	-0.489	-0.0865	0.39	1.47	0.395	-0.15	0.108	0.549	1.23	1.25	0.785	1.97 (inactive)	0.799	0.189	0.547	1.73	1.36	0.828	0.433	0.989
CCOc1cc(C(O)C2C=CC3C(=O)N(c4ccccc4)C(=O)C3N2Nc2ccc([N+](=O)[O-])cc2)ccc1O (stereo not given)	0.532	-0.31	0.173	-0.085	-0.255	-0.0165	-0.0849	-0.489	0.0762	0.0502	0.839	-0.014 (inactive)	0.0488	-0.0666	0.865	1.78	0.502	0.874	-0.136	0.548
Cc1ccc(S[C@]2(C(=O)NC3CC3)CC(=O)N(C3CCCCC3)[C@@H]2c2ccc(CO)cc2I)cc1	1.43	-2.79	0.0327	0.224	0.406	-0.154	-0.304	0.45	-0.0758	0.874	0.599	-0.186 (inactive)	0.0426	-0.123	0.408	1.31	0.396	1.28	0.0261	0.896
CCCCCCc1nc(CCCc2cc3c(c(CCCCCC)n2)[Si](C(C)C)(C(C)C)OC3)cc2c1[Si](C(C)C)(C(C)C)OC2	-0.893	-3.46	-0.116	-0.63	-0.0511	-0.1	0.214	-0.303	-0.386	-0.325	-1.17	-0.295 (inactive)	-0.0427	-0.0649	-0.567	0.111	0.0313	-0.641	0.21	-0.569
COC(=O)[C@@]1(Cc2ccc(OC)cc2)[C@H]2c3cc(C(=O)N4CCCC4)n(Cc4ccccn4)c3C[C@H]2CN1C(=O)c1ccccc1	1.48	-1.52	-0.662	1.42	0.816	0.202	-0.0069	2.04	1.07	0.65	0.939	-0.832 (inactive)	0.277	0.246	0.82	1.55	0.285	1.31	-0.761	0.906
COCCOC(=O)N1C(=O)[C@@]2(c3cc(C#CCC(C(=O)OC)C(=O)OC)ccc31)[C@H](c1ccc(O)cc1)N1[C@H](c3ccccc3)[C@H](c3ccccc3)OC(=O)[C@H]1[C@@H]2C(N)=O	0.698	-0.633	0.715	0.537	-0.259	0.0297	0.0469	1.29	1.03	0.944	0.47	1.07 (inactive)	-0.0647	0.0232	0.438	1.2	0.647	1.31	0.778	0.859
[N-]=[N+]=NCc1ccccc1[C@@H]1OC(c2ccc(OCCCO)cc2)=N[C@]1(Cc1ccccc1)C(=O)N1CCCCC1	1.39	-2.79	0.232	1.4	0.955	0.0136	0.369	0.733	1.27	1.14	0.763	-0.623 (inactive)	0.211	0.0215	0.471	1.52	-0.0921	1.32	0.581	1.14
COC(=O)[C@@]1(Cc2ccccc2N=[N+]=[N-])COC(c2ccc(OCCCO)cc2)=N1	1.02	-0.0499	-0.675	0.238	0.0554	-0.15	0.333	0.0531	0.852	1.4	-0.261	1.07 (inactive)	-0.0546	-0.112	0.573	1.99	0.753	0.994	-0.473	1.08
C=C[C@H](C)[C@@H](O)c1ccc(O)c2ccccc12	-0.899	-2	-0.187	-1.15	-0.975	-0.175	-0.221	-0.689	-0.438	0.465	0.841	0.681 (inactive)	-0.191	0.291	0.493	0.165	0.361	-0.49	0.866	-1.04
C=CCNC(=O)[C@H]1[C@@H]2C(=O)O[C@@H](c3ccccc3)[C@@H](c3ccccc3)N2[C@@H](c2ccc(O)cc2)[C@]12C(=O)N(C(=O)OCCOC)c1ccc(C#CCCO)cc12	0.889	-0.605	-0.166	0.0387	0.171	-0.185	0.0639	-0.332	1.35	1.25	0.534	-0.228 (inactive)	-0.155	-0.0942	0.701	2.1	0.881	1.08	-0.445	0.903
C=CC[C@@]1(C(=O)O)N=C(c2ccc(OCCCO)cc2)O[C@@H]1c1ccccc1N=[N+]=[N-]	0.411	1.03	0.294	1.39	0.341	-0.0236	-0.181	1.24	1.02	1.77	0.851	0.544 (inactive)	0.169	0.0828	0.513	2.03	0.906	1.09	0.52	0.247
COc1ccc([Si](C)(C)[C@@H]2[C@@H](CC(=O)N3CCC[C@H]3CO)O[C@]3(C(=O)N(C)c4c(Br)cc(C)cc43)[C@H]2C)cc1	1.28	-2.05	0.396	0.207	0.0431	0.0219	-0.0035	-0.229	0.948	0.338	0.588	0.306 (inactive)	0.0674	-0.175	0.292	1.15	0.461	1.3	0.872	1.07
COc1cc(C(O)C2C=CC3C(=O)N(c4ccccc4)C(=O)C3N2Nc2ccc(C#N)cc2)cc(OC)c1OC (stereo not given)	0.626	0.0783	0.305	2.23	1.19	0.0115	0.214	1.42	1.52	2.79	1.01	0.0402 (inactive)	0.178	0.135	0.883	3.23	1.26	1.32	-1.05	1.21
CCN(CC)c1ccc(N2CC=CC34O[C@@H]5C=CCCOC(=O)C5[C@H]3C(=O)N(CCCCCO)[C@@H]4C2=O)cc1 (stereo not given in full)	-0.668	0.348	-0.48	-1.15	-1.45	-0.0721	0.0756	-0.025	1.04	-0.66	-0.515	1.07 (inactive)	0.0522	0.396	0.285	0.395	0.483	0.13	-0.218	-0.459
[N-]=[N+]=NCc1ccccc1C[C@@]1(C(=O)NCC(O)CO)N=C(c2ccc(OCCCO)cc2)O[C@@H]1c1ccccc1CN=[N+]=[N-] (stereo not given in full)	1.06	-1.73	-0.88	2.11	0.876	0.0219	0.269	2.29	2.01	1.5	1.01	-0.082 (inactive)	0.319	-0.0335	0.546	3.29	-0.0011	1.29	-0.257	1.1
